# Compounds with a hit are over-represented: about 1.1% of the library has one in this group of screens.
# CIT2-GFP yeast: modulators of CIT2-GFP expression in yeast, primary screen, S. cerevisiae, GFP fusion, multiplex flow cytometry, MLPCN library; hit rate 0.065% among 320,000; AID 2029, 2009; GFP response vs DMSO, % at 10 µM; S. cerevisiae CIT2-GFP strain, 3 h; 100 means same as DMSO wells;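 active = GFP response relative to DMSO above a set limit, near the screen mean plus 3 SD, cut at about 150% in these data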;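 note: ratio of well median GFP fluorescence to mean of DMSO wells on the plate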
# AGP1-GFP MLPCN: modulators of AGP1-GFP expression in yeast TOR pathway, primary screen, cell-based, multiplex flow cytometry, S. cerevisiae, MLPCN library | 3 h; GFP as percent of DMSO wells | hit rate 0.02% among 320,000 | AID 2066, 2009 | GFP response vs DMSO, % at 10 µM;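 active = GFP response relative to DMSO above a set limit, near screen average plus 3 SD, cut at about 150% in these data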;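 note: median GFP channel fluorescence of the gated AGP1 strain per well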
# VLA-4 inh: inhibition in human VLA-4 binding assay, primary screen, VLA-4 allosteric modulator project, MLPCN library, flow cytometry, VLA-4 expressing cells; Integrin alpha-4 (Homo sapiens), P13612; ligand binding flow cytometry; inhibition, % (about 7 µM as worked out from the volumes in the protocol); hit rate 0.2% among 330,000; in the data active = inhibition above about 50%
# LAP4-GFP MLPCN: modulators of LAP4-GFP expression in yeast, primary screen, S. cerevisiae, multiplex flow cytometry, MLPCN library; GFP response vs DMSO, % at 10 µM; 3 h; median GFP as percent of DMSO wells; hit rate 0.34% among 320,000; AID 2023, 2009;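 active = GFP response vs DMSO above a set limit, about the screen mean plus 3 SD, cut at about 150% in these data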
# RPL19A-GFP yeast: RPL19A-GFP expression modulators in yeast, primary screen, cell-based, S. cerevisiae, multiplex flow cytometry, MLPCN | S. cerevisiae RPL19A-GFP strain, 3 h; active compounds read low | percent response vs DMSO, % at 10 µM | hit rate 0.3% among 330,000 | AID 2025, 2009;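 active = percent response vs DMSO below 50%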;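 note: median channel GFP fluorescence of the barcoded RPL19A-GFP strain; ratio of sample median GFP to plate DMSO average so 100% = DMSO; lower means less RPL19A-GFP as with rapamycin TOR inhibition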
# MEP2 TOR yeast: modulators of MEP2-GFP levels in yeast, primary screen, S. cerevisiae, multiplex flow cytometry, MLPCN library; S. cerevisiae MEP2-GFP strain, 3 h; 100% = DMSO control level; GFP response vs DMSO, % at 10 µM; hit rate 0.51% among 330,000; AID 2016, 2009;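 active = GFP response versus DMSO above a set limit, roughly screen mean plus 3 SD, cut at about 180% in these data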;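 note: median GFP fluorescence of the barcode-gated MEP2-GFP cells per well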
# VLA-4 mod pick: retest of VLA-4 allosteric modulators, confirmation, cell-based, cherry-picked plates, U937, HUTS-21 LIBS antibody; hit rate 2% among 1,300; U937 cells, HUTS-21 LIBS mAb binding, flow cytometry; LDV ligand present at threefold Kd; shares compounds with VLA-4 inh; inhibition, % at 6.7 µM; in the data active = inhibition above about 40%;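 note: 0% = ligand without compound and 100% = no ligand background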
# Starred values were filed as active, the others as inactive; / = no result given.
SMILES,CIT2-GFP yeast,AGP1-GFP MLPCN,VLA-4 inh,LAP4-GFP MLPCN,RPL19A-GFP yeast,MEP2 TOR yeast,VLA-4 mod pick
Cc1ccccc1C(=O)NCC(=O)NC1CC1,94.1,98.9,6.4,100.0,95.2,106.3,/
Cc1ccc(-c2cc(C(=O)Nc3c(C)n(C)n(-c4ccccc4)c3=O)[nH]n2)c(O)c1,101.6,105.1,10.1,98.5,97.8,101.3,6.3
CC(C)CCn1c(C(C)O)nc2ccccc21 (centres undefined),101.5,97.8,86.7*,97.8,97.9,103.1,-0.2
N#Cc1ccccc1OCC(=O)OCC(=O)NC1CC1,100.6,100.8,2.9,98.5,97.7,100.3,/
CCOc1ccc(-c2nnc3ccc(SCC(=O)Nc4cc(C)on4)nn23)cc1,92.3,95.6,10.0,96.2,95.8,101.5,/
COc1cccc(C(=O)O/N=C(\N)c2ccc(C)cc2)c1,126.9,58.5,42.0,129.1,100.0,96.9,-22.4
COc1ccc(C2(C)NC(=O)N(CC3CCCCC3)C2=O)cc1 (centres undefined),93.2,91.3,-2.2,93.9,96.9,98.6,/
Cc1cc(NC(=O)CSc2ccc3nnc(-c4ccc(Cl)cc4)n3n2)no1,/,102.5,-0.7,101.3,110.5,107.7,4.4
CCC(C)Sc1ccc([C@H]2N[C@@](C)(C(=O)OC)[C@H]3C(=O)N(CC)C(=O)[C@@H]23)cc1OC (some centres undefined),85.3,94.5,14.5,100.5,94.2,93.2,/
Cc1ccc(S(=O)(=O)N(C(=N)N)c2nc(N(C)C)nc(N(C)C)n2)cc1,102.4,107.2,20.9,104.5,101.0,104.8,/
CCOC(=O)N1CCN(c2nc(C)c3c(n2)CC(C)CC3=O)CC1 (centres undefined),102.7,104.1,52.7*,107.6,99.0,112.9,11.7
CCCN(CC(=O)Nc1ccccc1OC)C(=O)Cn1c(=O)oc2ccccc21,/,/,/,/,/,/,2.9
CC(=O)c1cc(NC(=O)c2ccccc2)c(=O)oc1C,109.4,106.4,-6.2,112.9,102.8,116.4,/
Cc1ccc(C(=O)C(OC(=O)c2cnccn2)c2ccccc2)cc1 (centres undefined),94.6,93.6,47.6,92.8,101.7,97.8,-9.3
CC(=O)Nc1ccc(S(=O)(=O)NCC2CCC(C(=O)NCCCN(C)Cc3ccccc3)CC2)cc1 (centres undefined),111.6,104.6,10.7,89.0,104.7,111.6,/
CCN(CC(=O)Nc1ccc(NC(C)=O)cc1)C(=O)/C=C/c1cccs1,93.1,92.9,53.7*,90.5,96.9,99.6,3.7
Nc1nonc1-n1nnc(C(=O)N/N=C/c2ccco2)c1CSc1ccccc1,93.7,88.7,-4.1,86.4,94.3,94.8,/
Cc1c(NC(=O)c2ccc(Cl)c(S(=O)(=O)N3CCOCC3)c2)c(=O)n(-c2ccccc2)n1C,97.1,96.6,6.5,103.6,98.6,94.0,2.0
O=C(O)c1ccc(NC2OC[C@@H](O)[C@H](O)[C@H]2O)cc1 (some centres undefined),101.2,98.6,58.5*,106.1,99.1,97.9,-5.8
CCN(C[C@H]1N[C@@](Cc2ccccc2)(C(=O)OC)[C@H]2C(=O)N(Cc3ccccc3)C(=O)[C@@H]12)C(=O)C1CCCCC1,105.1,104.3,8.8,95.3,99.8,98.5,-4.2
NC(=O)C1CCN(C(=O)CSc2ncccn2)CC1,100.5,103.6,1.4,100.0,96.7,94.8,/
COc1cc(NC(=O)Cn2cnc3c(SC)nc(N)nc32)cc(OC)c1OC,92.7,90.9,-14.1,82.0,86.1,88.3,/
Cc1ccccc1N(C(=O)CCCC(=O)Nc1ccccn1)C(C(=O)NC1CCCC1)c1ccc(O)cc1 (centres undefined),104.4,104.9,2.7,99.8,98.7,106.9,/
Oc1c(Cl)cc(CN2CCOCC2)c2cccnc12,111.7,101.2,-3.7,100.1,101.4,100.7,/
CCCCNC(=O)C1CC(=O)N(CCc2ccccc2)C1 (centres undefined),103.0,104.6,0.9,105.5,97.7,98.8,/
SMILES,CIT2-GFP yeast,AGP1-GFP MLPCN,VLA-4 inh,LAP4-GFP MLPCN,RPL19A-GFP yeast,MEP2 TOR yeast,VLA-4 mod pick
Cc1cccc(C(=O)OCC(=O)N(C)c2ccccc2)c1C,99.3,99.2,3.4,101.6,103.0,101.6,0.0
CCc1ccc(/C=C2/SC(=S)N(CCC(=O)NCCCN3CCOCC3)C2=O)cc1,95.5,96.2,-8.3,73.3,102.6,86.6,/
Cc1ccccc1C(=O)N1CCC(C(=O)Nc2ccccc2Cl)CC1,97.7,102.5,1.9,106.1,98.6,94.9,0.0
O=C(Nc1ccccc1)OCc1cnc(Cl)s1,92.7,76.0,0.0,124.5,90.8,100.0,2.9
Cc1ccc(C)c(N/C(N)=N/c2nc(C)cc(C)n2)c1,90.6,99.6,53.9*,95.4,99.6,100.8,3.5
Cc1ccc(NS(=O)(=O)c2ccc3c(c2)CC(=O)N3)cc1F,92.8,99.3,40.6,95.8,93.5,102.9,3.1
COc1ccc(-c2nnc3ccc(SCC(=O)N4CCCCC4)nn23)cc1OC,95.4,99.7,21.4,95.5,96.5,99.8,7.0
Cc1cccc(NC(=O)C2CCN(C(=O)c3ccc(F)cc3)CC2)n1,105.4,102.3,1.5,104.8,98.5,101.1,0.7
COC(=O)C1=C(NC(=O)COc2ccc(Cl)cc2Cl)CCS1,97.4,98.2,3.5,92.6,101.0,97.2,/
COc1ccc(NC(=O)Cc2nnc(SCC(=O)c3ccc(F)cc3)n2C)cc1,97.1,97.8,7.4,90.7,102.3,102.8,/
CCCOc1ccc(-c2cc(C(=O)NCC3CCCO3)c3ccccc3n2)cc1 (centres undefined),102.2,96.9,43.5,112.3,104.5,100.9,-5.3
CCCc1cc(=O)[nH]c(SCC(=O)N2CCc3ccccc32)n1,96.1,95.0,15.8,93.3,95.4,96.6,/
Fc1ccccc1N1CCN(c2ncnc3nc[nH]c23)CC1,99.1,103.8,7.2,108.0,98.0,105.3,/
COc1ccc2c(-c3ccc(OCCN4CCOCC4)cc3)c(-c3ccccc3OC)sc2c1,/,/,/,/,/,/,0.7
COc1cc(/C=C/c2noc(-c3ccccc3O)n2)cc(OC)c1OC,100.9,96.5,42.3,86.3,100.9,105.6,-11.0
